Data on 6 compounds can be found in PubChem BioAssay (NCATS).

The target in test [1] is Estrogen receptor (Homo sapiens) (UniProt P03372). The experiment in a line: qHTS assay for small molecule agonists of estrogen receptor alpha signaling (AID 588514).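 Also: 0% = vehicle only and 100% = reference agonist; nearly all actives have a fitted effect of over 70% in size.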 In a few lines: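 Fluorescence from CCF4 cleavage reports ER-alpha-driven beta-lactamase expression in HEK 293 cells treated 18 hrs at 37 C. Data normalized to 17-beta-estradiol (20 nM) and DMSO, fitted to Hill equation.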
On the technique in general: In qHTS, concentration-response curves come from the screen itself.

The target in test [2] is Glucocorticoid receptor (Homo sapiens) (UniProt P04150). The experiment in a line: qHTS assay for small molecule antagonists of glucocorticoid receptor signaling (AID 588533; active = well fitted inhibition curve with a large enough effect in the signal ratio, with a control signal flat, not every such curve was filed as active; the % refers to the signal ratio; also: potency is read from the fitted curve at half-maximal effect). The essentials:
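Antagonist-mode qHTS: compound titrations added to GRE-bla HeLa cells, then dexamethasone 2 nM final; 18 h, 37 C. CCF4 FRET fluorescence normalized to dexamethasone and DMSO; IC50 from Hill fit.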

Test [3] deals with Peroxisome proliferator-activated receptor delta (Homo sapiens) (UniProt Q03181). The test can be described thus: qHTS assay for small molecule agonists of peroxisome proliferator-activated receptor delta signaling (AID 588534).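 Also: 0% = DMSO basal wells and 100% = positive control agonist at 10 µM.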 The essentials:
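EC50 and efficacy values derive from Hill fits of a concentration series in a beta-lactamase reporter cell assay. Exposure is 18 hrs at 37 C, with CCF4 fluorescence as the readout.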

Test [4] can be described thus: qHTS assay for small molecule antagonists of peroxisome proliferator-activated receptor delta signaling (AID 588535; active = well fitted inhibition curve with a large enough effect in the signal ratio, with a control signal flat, not every such curve was filed as active; the % refers to the signal ratio;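 as to max response: cells co-treated with a PPAR-delta agonist as stimulator during compound exposure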). The note with it: HEK293T PPARd-UAS-bla, beta-lactamase FRET ratio, 18 h; 460 nm channel. The essentials:
(§1)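 Beta-lactamase reporter read-out (405 nm excitation, 460/530 nm emission) after CCF4 loading for 2 hrs at RT. HEK293T PPAR-delta-UAS-bla cells, 2% charcoal/dextran FBS, compounds for 18 hrs at 37 C. Hill fit gave IC50 and efficacy.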

Test [5] has as its target Peroxisome proliferator-activated receptor delta (Homo sapiens) (UniProt Q03181). The description is as above. The essentials:
as §1

Test [6] deals with Vitamin D3 receptor (Homo sapiens) (UniProt P11473). The experiment in a line: qHTS assay for small molecule antagonists of vitamin D receptor signaling (AID 588541).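 Also: receptor activated by calcitriol during compound treatment; series mostly up to about 77 µM; % is scaled to controls: 0 for no effect and ±100 for the full control effect.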 The essentials:
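VDR-UAS-bla HEK293T cells in 2% charcoal-stripped FBS were stimulated with 1-alpha,25-dihydroxyvitamin D3 (3 nM final) plus compound for 16 h at 37 C. The beta-lactamase CCF4 readout was normalized to 50 nM agonist and DMSO, and Hill fits gave IC50.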

Test [7] concerns the target Retinoic acid receptor RXR-alpha (Homo sapiens) (UniProt P19793). The experiment in a line: qHTS assay for small molecule agonists of retinoid X receptor alpha signaling (AID 588544).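 Also: 0% = DMSO basal wells and 100% = reference agonist.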
Test [8] addresses Thyroid hormone receptor beta (Homo sapiens) (UniProt P10828). The test can be described thus: qHTS assay for small molecule agonists of thyroid hormone receptor beta signaling (AID 588545).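 Also: 0% = DMSO only and 100% = 10 nM T3.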 The essentials:
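Compounds were tested as agonists in TR-UAS-bla-GripTite HEK 293 cells. After 18 hrs at 37 C, CCF4 substrate was added and fluorescence read after 2 hrs at room temperature.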

The nature of test [9]: qHTS assay for small molecule antagonists of retinoid X receptor alpha signaling (AID 588546; active = well fitted inhibition curve with a large enough effect in the signal ratio, with a control signal flat, not every such curve was filed as active; the % refers to the signal ratio;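 also: cells stimulated with 9-cis-retinoic acid as agonist; % is scaled to controls: 0 for no effect and ±100 for the full control effect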). Conditions: HEK293T RXRa-UAS-bla, beta-lactamase ratio, antagonist mode; measured here: W530 green channel, cytotoxicity proxy. The essentials: (§2)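 Beta-lactamase reporter inhibition, read as CCF4 fluorescence ratio (ex 405, em 460/530 nm) after 2 h at RT. HEK293T UAS-bla cells, 2500/well, were stimulated with 9-cis-RA at 500 or 100 nM final alongside test compound for 18 h at 37 C.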

Test [10] addresses Retinoic acid receptor RXR-alpha (Homo sapiens) (UniProt P19793). The test is described as above. Conditions: HEK293T RXRa-UAS-bla, beta-lactamase ratio, antagonist mode. In a few lines: as §2
Test [11] deals with Thyroid hormone receptor beta (Homo sapiens) (UniProt P10828). The test can be described thus: qHTS assay for small molecule antagonists of thyroid hormone receptor beta signaling (AID 588547; active = well fitted inhibition curve with a large enough effect in the signal ratio, with a control signal flat, not every such curve was filed as active; the % refers to the signal ratio;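 also: cells stimulated with 0.4 nM T3 agonist during compound exposure; series mostly up to about 77 µM; % is scaled to controls: 0 for no effect and ±100 for the full control effect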). Conditions: TR-UAS-bla HEK293, beta-lactamase ratio, antagonist mode, 18 h. In a few lines: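 TR-UAS-bla GripTite HEK293 cells in 2% charcoal/dextran FBS medium; compounds 0.59 nM to 92 uM with T3 at 0.4nM final, 18 h at 37 C. Beta-lactamase read by CCF4 fluorescence (460/530 nm); Hill fits gave IC50 and efficacy.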

Test [12] can be described thus: qHTS assay for small molecule activators of the p53 signaling pathway (AID 651743; active = well fitted activation curve with a large enough effect in the signal ratio, not every such curve was filed as active; the % refers to the signal ratio; also: potency is read from the fitted curve at half-maximal effect; as to activation: series mostly up to about 92 µM; % of control where 0% means no effect). The note with it: HCT-116 p53RE-bla, beta-lactamase FRET ratio, 16 h; activation: stronger effect = higher value. In a few lines:
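Reporter: beta-lactamase driven by p53 response elements, stably integrated in HCT-116 cells. Cells seeded at 4,000/well, 5 h preincubation, compound (DMSO) 16 h at 37 C; B/G FRET substrate 2 h RT; fluorescence intensity read.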

A short description of test [13]: qHTS assay for small molecule activators of the nuclear factor-kappa B (NF-kB) signaling pathway (AID 651749; active = well fitted activation curve with a large enough effect in the signal ratio; the % refers to the signal ratio; also: series mostly up to about 77 µM; % of control where 0% means no effect). Conditions: NF-kB-bla ME-180 cells, beta-lactamase FRET ratio, 16 h; activation: stronger effect = higher value. In a few lines: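 NF-kB-bla ME-180 cells, 2,000/well; 23 nL compound or DMSO pinned; 16 hr, 37C/5% CO2; beta-lactamase FRET read-out.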
A short description of test [14]: qHTS assay for environmental chemicals that activate the Aryl hydrocarbon Receptor (AhR) signaling pathway (AID 651777; active = well fitted curve in the direction sought with a large enough effect; an effect the other way counts as inactive or inconclusive; also: % of control where 0% means no effect; nearly all actives have a fitted effect of over 15% in size). Conditions: 1A2-DRE human hepatoma cells, luciferase, 24 h; activation: stronger effect = higher value. In a few lines:
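Luminescence read-out: One-Glo added for 30 min at RT after 24 hr compound treatment (37 C, 5% CO2) of human hepatoma cells expressing a DRE/CYP1A2 promoter–luciferase reporter; increased signal indicates AhR activation.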

The target in test [15] is Peroxisome proliferator-activated receptor alpha (Homo sapiens) (UniProt Q07869). The experiment in a line: qHTS assay for small molecule agonists of the peroxisome proliferator-activated receptor alpha (PPARalpha) signaling pathway (AID 651778; active = well fitted curve in the direction sought with a large enough effect; an effect the other way counts as inactive or inconclusive; also: % of control where 0% means no effect). Conditions: PathHunter PPARalpha complementation, chemiluminescence, 6 h; max response: stronger effect = higher value. The essentials: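 Enzyme-fragment complementation assay in which ligand-bound PPARalpha translocates and forms an active enzyme that generates chemiluminescence. Cells were plated overnight, exposed to compound for 6 hr at 37 C, and then given detection reagent for 60 min at room temperature.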

The nature of test [16]: qHTS assay for small molecule agonists of the antioxidant response element (ARE) signaling pathway measured by Nrf2-dependant transcriptional activity (AID 720636; active = well fitted curve in the direction sought with a large enough effect in the repeat runs; an effect the other way counts as inactive or inconclusive;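 also: HepG2 cells with an ARE-driven luciferase reporter; % of control where 0% means no effect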). The essentials:
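HepG2 ARE-luc reporter line, 1% dialyzed FBS; 6 hr attachment at 37 C, compound pinned in, 16 hr at 37 C/5% CO2; ONE-Glo, 30 min RT, luminescence read.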

The nature of test [17]: qHTS assay for small molecule agonists of the antioxidant response element (ARE) signaling pathway measured by Nrf2-dependant transcriptional activity - cell viability counter screen (AID 720653; active = well fitted curve in the direction sought with a large enough effect in the repeat runs; an effect the other way counts as inactive or inconclusive; also: % is scaled to controls: 0 for no effect and ±100 for the full control effect). Conditions: ARE-bla HepG2 viability, CellTiter-Glo ATP luminescence, 16 h; max response: stronger effect = lower value. In a few lines:
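ARE-bla HepG2 cells treated with compounds for 16 h at 37C; this counter screen measures viability as intracellular ATP by CellTiter-Glo luminescence after 30 min at room temperature.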

Test [18] in a line: qHTS assay for cell viability of HEK293 cells (AID 743288; active = well fitted curve in the direction sought with a large enough effect; an effect the other way counts as inactive or inconclusive; also: % is scaled to controls: 0 for no effect and ±100 for the full control effect; nearly all actives have a fitted effect of over 50% in size). The note with it: ATP luminescence (CellTiter-Glo), 18 h; max response: stronger effect = lower value. The essentials:
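After 18 h compound exposure at 37 C, parental HEK293 cells (2,000/well) are lysed with CellTiter-Glo and luminescence is read following 30 min at room temperature.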

Test [19] is described as follows: qHTS assay for cell viability of the p53RE-bla HCT-116 cell line (AID 743292; active = well fitted curve in the direction sought with a large enough effect; an effect the other way counts as inactive or inconclusive; also: % is scaled to controls: 0 for no effect and ±100 for the full control effect; nearly all actives have a fitted effect of over 55% in size). In a few lines:
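Luminescent ATP quantitation (CellTiter-Glo) served as the viability read-out; reagent was added after 16 h compound exposure at 37 C and read after 30 min at room temperature. Cells: p53RE-bla HCT-116, 4,000 per well.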

Test [20] deals with Nuclear receptor subfamily 1 group I member 2 (Rattus norvegicus) (UniProt Q9R1A7). The test can be described thus: qHTS assay for small molecule activators of the rat pregnane X receptor (rPXR) signaling pathway (AID 651751; call rule not given here; also: 0% is about no effect). Conditions: rPXR reporter cells, luciferase (One-Glo), 24 h.

Molecules are shown by their SMILES. Results filed as inconclusive are left out. Activity calls are given as the source filed them. Unless noted, calls follow the shape of the full dose curve.

Peroxisome proliferator-activated receptor alpha (Homo sapiens), sequence (Q07869 whole entry, looked up, the tested form may be a part): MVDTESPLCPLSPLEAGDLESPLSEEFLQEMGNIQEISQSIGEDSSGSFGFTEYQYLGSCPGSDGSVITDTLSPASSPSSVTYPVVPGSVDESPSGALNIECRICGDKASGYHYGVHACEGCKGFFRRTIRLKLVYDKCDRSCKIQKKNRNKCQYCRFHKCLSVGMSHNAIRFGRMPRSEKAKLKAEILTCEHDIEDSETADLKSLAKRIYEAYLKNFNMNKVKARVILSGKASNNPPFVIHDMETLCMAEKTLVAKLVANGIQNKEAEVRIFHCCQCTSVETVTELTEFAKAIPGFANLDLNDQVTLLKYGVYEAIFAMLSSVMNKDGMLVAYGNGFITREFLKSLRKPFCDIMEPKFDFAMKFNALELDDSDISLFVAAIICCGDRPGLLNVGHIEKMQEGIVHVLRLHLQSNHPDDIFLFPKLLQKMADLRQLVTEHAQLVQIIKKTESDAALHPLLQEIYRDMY
Retinoic acid receptor RXR-alpha (Homo sapiens), sequence (P19793 whole entry, looked up): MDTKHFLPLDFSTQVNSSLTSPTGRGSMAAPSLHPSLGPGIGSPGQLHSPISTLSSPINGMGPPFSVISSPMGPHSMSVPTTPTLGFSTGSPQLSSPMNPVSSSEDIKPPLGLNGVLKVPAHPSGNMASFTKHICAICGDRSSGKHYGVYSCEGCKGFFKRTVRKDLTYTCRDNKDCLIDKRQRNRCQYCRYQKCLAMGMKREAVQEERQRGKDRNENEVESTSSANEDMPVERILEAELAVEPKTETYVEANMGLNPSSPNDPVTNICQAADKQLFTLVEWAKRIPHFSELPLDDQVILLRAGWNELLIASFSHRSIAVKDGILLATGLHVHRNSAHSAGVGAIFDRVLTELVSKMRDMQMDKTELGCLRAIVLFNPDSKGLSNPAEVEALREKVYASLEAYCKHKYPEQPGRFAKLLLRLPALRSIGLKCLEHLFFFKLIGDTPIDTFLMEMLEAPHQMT
Thyroid hormone receptor beta (Homo sapiens), sequence (P10828 whole entry, looked up): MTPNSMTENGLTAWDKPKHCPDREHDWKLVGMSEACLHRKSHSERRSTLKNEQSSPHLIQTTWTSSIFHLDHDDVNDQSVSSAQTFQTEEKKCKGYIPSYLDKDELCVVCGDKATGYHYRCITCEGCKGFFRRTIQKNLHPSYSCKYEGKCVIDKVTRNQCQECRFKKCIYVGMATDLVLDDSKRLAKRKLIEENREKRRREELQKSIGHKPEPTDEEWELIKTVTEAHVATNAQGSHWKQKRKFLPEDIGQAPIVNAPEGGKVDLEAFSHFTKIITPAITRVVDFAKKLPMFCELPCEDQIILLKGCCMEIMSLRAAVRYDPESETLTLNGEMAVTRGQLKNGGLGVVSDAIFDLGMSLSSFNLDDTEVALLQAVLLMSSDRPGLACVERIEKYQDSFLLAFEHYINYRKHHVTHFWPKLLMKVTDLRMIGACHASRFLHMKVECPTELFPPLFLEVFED
Estrogen receptor (Homo sapiens), sequence (P03372 whole entry, looked up): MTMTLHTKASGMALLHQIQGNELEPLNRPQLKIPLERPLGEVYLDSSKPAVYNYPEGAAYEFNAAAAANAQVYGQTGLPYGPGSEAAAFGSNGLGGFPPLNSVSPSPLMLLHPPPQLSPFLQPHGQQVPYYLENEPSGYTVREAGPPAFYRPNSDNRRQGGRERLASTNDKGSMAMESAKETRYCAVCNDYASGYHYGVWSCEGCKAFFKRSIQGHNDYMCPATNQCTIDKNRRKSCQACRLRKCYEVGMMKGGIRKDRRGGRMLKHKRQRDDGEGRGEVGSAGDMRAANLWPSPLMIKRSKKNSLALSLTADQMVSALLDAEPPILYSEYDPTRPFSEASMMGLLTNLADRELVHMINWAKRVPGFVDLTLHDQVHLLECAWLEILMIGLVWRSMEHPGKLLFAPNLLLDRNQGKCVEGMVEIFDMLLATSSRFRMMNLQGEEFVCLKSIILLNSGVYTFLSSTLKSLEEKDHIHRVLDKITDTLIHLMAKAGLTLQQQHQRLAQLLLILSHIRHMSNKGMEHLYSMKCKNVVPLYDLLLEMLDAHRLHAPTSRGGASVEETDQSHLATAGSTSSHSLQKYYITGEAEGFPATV
Vitamin D3 receptor (Homo sapiens), sequence (P11473 whole entry, looked up): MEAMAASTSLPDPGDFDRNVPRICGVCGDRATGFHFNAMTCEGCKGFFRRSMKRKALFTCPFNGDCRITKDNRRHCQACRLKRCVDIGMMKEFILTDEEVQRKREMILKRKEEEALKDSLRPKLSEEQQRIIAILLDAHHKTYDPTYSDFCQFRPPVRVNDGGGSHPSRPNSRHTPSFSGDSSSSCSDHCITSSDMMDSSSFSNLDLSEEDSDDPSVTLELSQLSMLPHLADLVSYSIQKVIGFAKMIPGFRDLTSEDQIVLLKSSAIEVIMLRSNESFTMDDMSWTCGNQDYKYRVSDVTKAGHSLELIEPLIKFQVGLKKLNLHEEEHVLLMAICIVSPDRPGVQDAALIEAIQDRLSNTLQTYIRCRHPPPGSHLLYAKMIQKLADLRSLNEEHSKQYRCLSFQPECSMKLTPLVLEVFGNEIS
Peroxisome proliferator-activated receptor delta (Homo sapiens), sequence (Q03181 whole entry, looked up): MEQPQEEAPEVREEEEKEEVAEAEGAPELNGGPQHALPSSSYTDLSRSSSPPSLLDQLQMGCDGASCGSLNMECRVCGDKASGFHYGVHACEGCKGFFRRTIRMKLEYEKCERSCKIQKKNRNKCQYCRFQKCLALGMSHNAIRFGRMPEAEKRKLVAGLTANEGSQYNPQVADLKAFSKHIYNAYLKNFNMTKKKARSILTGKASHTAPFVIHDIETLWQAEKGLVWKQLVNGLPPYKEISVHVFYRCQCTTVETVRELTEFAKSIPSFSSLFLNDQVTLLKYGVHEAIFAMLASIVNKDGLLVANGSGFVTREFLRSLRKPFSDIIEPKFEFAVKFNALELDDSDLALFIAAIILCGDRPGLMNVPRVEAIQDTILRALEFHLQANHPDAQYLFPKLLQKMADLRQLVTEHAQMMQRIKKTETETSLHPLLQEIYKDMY
Glucocorticoid receptor (Homo sapiens), sequence (P04150 whole entry, looked up): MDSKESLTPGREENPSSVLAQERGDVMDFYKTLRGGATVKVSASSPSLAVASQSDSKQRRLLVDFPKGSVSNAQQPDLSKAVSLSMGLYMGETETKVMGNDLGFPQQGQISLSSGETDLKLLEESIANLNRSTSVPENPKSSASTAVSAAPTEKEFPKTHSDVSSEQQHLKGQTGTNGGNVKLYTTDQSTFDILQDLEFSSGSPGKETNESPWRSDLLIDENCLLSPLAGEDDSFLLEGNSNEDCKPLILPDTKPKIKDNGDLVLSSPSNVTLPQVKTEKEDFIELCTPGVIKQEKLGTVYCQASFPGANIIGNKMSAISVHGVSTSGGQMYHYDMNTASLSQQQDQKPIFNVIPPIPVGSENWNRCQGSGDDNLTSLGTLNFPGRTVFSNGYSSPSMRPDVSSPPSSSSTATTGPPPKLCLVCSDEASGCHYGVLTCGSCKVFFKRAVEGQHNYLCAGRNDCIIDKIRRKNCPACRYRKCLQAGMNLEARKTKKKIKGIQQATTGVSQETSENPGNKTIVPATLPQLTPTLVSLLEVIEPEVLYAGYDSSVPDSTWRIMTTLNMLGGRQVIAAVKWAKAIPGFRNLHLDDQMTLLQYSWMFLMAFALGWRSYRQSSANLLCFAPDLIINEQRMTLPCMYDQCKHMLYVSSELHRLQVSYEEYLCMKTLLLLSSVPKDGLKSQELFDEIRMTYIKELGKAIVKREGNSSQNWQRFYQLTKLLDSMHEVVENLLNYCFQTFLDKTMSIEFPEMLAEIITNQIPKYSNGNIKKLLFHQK
Nuclear receptor subfamily 1 group I member 2 (Rattus norvegicus), sequence (Q9R1A7 whole entry, looked up): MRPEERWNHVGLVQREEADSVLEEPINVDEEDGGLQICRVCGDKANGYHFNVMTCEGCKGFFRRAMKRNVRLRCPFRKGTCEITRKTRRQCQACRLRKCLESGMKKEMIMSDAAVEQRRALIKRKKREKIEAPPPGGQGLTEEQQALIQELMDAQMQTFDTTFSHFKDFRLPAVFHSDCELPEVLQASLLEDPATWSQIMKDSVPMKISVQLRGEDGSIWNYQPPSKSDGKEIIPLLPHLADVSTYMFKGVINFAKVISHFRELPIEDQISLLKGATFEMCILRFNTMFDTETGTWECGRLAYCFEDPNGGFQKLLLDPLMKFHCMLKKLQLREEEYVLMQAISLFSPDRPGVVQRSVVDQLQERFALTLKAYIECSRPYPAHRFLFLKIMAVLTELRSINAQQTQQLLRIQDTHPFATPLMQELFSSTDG

Regarding `Clc1ccc(C2(Cn3cncn3)CC(Br)CO2)c(Cl)c1` (stereo unspecified), the Potency result in [1], in test [2], in test [5], in test [6], in test [7] and in test [8] was “inactive” each time. Also, the Potency entry in [16] and in test [19] was “inactive” in each case. The compound was called inactive in test [3]. Moreover, the max response in test [4] was 30.9%; in test [9], -1.33%; in test [10], -17.6% (inactive); in test [15] it was 0.204% (inactive); in [17], -3.86% (inactive); in test [18], -20.3% (inactive). Besides, in test [11], the activity change % (negative = inhibition) is -0.525% (inactive). For the same compound, the values for the activation in test [12], in [13] and in test [14] were 1.75% (inactive), -2.79% (inactive) and 0.536% (inactive), respectively.

In the case of `CCCCNC(=O)OCC#CI`, the Potency entry in test [1], in [8], in test [16] and in test [19] was “inactive” throughout. In addition, in test [3], the compound was called inactive. The max response in [9] is 2.86%; in test [10], -22.6% (inactive); in [15], -2.4% (inactive). The activation in test [12] was -1.36% (inactive); in [14] it was -10.9% (inactive).

In the case of `CC(C)(C)C(O)/C(=C\c1ccc(Cl)cc1Cl)n1cncn1` (stereo unspecified), the Potency result in test [1], in test [6], in test [8] and in test [16] was “inactive” each time. In test [2], the Potency was 35.5 µM (active). The result in test [3] was inactive. Also, the activity change % (negative = inhibition) in test [11] was -35.6% (inactive). For the same compound, the results for the activation in test [12] and in [14] were 9.12% (inactive) and 6.02% (inactive), respectively. Besides, the max response in [15] is 1.97% (inactive); in [17], -10.7% (inactive); in test [18], -6.74% (inactive).

Turning to `CO/N=C(/C(=O)OC)c1ccccc1COc1ccccc1C`, the Potency result in [1], in test [7], in test [8], in test [16] and in test [19] was “inactive” in each case. The activity change % (negative = inhibition) in [11] is -29.5% (inactive). In addition, the Potency in test [12] is 25.1 µM (active). Further, the activation in test [13] is -0.43% (inactive). Further, the max response in [15] was 5.1% (inactive); in test [17], -19.8% (inactive); in [18] it was -26.1% (inactive).

As to `CCc1cc(C)cc(CC)c1-c1c(OC(=O)C(C)(C)C)n2n(c1=O)CCOCC2`, the Potency entry in test [1], in [2], in test [5], in test [6], in test [7] and in [8] was “inactive” in each case. In addition, the Potency result in test [16] and in test [19] was “inactive” throughout. Further, the outcome in test [3] was inactive. Moreover, the max response was 34.5% in test [4]; 0.581% in test [9]; 4.99% (inactive) in test [10]; -1.33% (inactive) in [15]; 0.802% (inactive) in test [17]; -3.66% (inactive) in [18]. Also, the max response in [20] is 1.04% (inactive). The activity change % (negative = inhibition) in test [11] is -5.07% (inactive). In addition, the activation in test [12] is -4.38% (inactive); in test [13], -1.54% (inactive).

Consider `CCOC(=O)C(Cl)Cc1cc(-n2nc(C)n(C(F)F)c2=O)c(F)cc1Cl` (stereo unspecified), for which the Potency entry in [1], in [2], in test [5], in test [6], in test [7] and in [8] was “inactive” throughout. The Potency result in test [16] and in test [19] was “inactive” each time. Besides, the outcome in test [3] was inactive. The max response is 64.4% in [4]; 13.3% in [9]; -48.3% (inactive) in test [10]; 11% (inactive) in test [15]; -4.81% (inactive) in [17]; -19.9% (inactive) in test [18]. In addition, the max response in test [20] is -2.22% (inactive). In addition, the activity change % (negative = inhibition) in [11] is 18.6% (inactive). Also, the values for the activation in test [12], in [13] and in test [14] were 1.44% (inactive), -0.796% (inactive) and 1.53% (inactive), respectively.
